Inconclusive results are not listed. Calls of active or inactive are those of the source. Calls follow the shape of the dose curve; as a rule, active = well fitted curve in the direction sought with a large enough effect; inconclusive = small, poorly fitted or top-dose-only effect, or another doubt; inactive = no such curve, though single readings can be large; an effect the other way counts as inactive or inconclusive.
What was measured:
NIH3T3 = assay: qHTS assay to identify novel small-molecules to repurpose for Merkel cell carcinoma treatment (AID 1296009); settings: MCC and control cell lines, CellTiter-Glo viability, 72 h; at 44.8 µM (top of the series) unless noted; also: nearly all actives have a fitted effect of over 60% in size
Outline: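 Cells were incubated with compound for 72 hr at 37 degree celsius before CellTiter-Glo addition. Luminescence was normalized with no-cell wells as full cytotoxicity and DMSO as baseline.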

C33A = assay: Primary qHTS to identify gynecologic anti-cancer compounds using libraries of approved drugs and bioactive compounds (AID 1345084); settings: Gynecologic cancer cell panel viability, ATPlite luminescence, 48 h; series mostly up to 57.5 µM; also: % is scaled to controls: 0 for no effect and ±100 for the full control effect; nearly all actives have a fitted effect of over 55% in size
Outline: (§1)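 48 h compound exposure at 37 C, 5% CO2; five-point qHTS. ATPlite luminescence readout of cell ATP.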

CAOV3 = assay: as above; settings: Gynecologic cancer cell panel viability, ATPlite luminescence, 48 h; series mostly up to 57.5 µM
Outline: as §1

CASKI = assay: as above; settings: Gynecologic cancer cell panel viability, ATPlite luminescence, 48 h; series mostly up to 57.5 µM
Outline: as §1

Es-2 = assay: as above; settings: Gynecologic cancer cell panel viability, ATPlite luminescence, 48 h; series mostly up to 57.5 µM
Outline: as §1

HeLa = assay: as above; settings: Gynecologic cancer cell panel viability, ATPlite luminescence, 48 h; series mostly up to 57.5 µM
Outline: as §1

Hek293T = assay: as above; settings: Gynecologic cancer cell panel viability, ATPlite luminescence, 48 h, control line for the selectivity index; series mostly up to 57.5 µM
Outline: as §1

JEG-3 = assay: as above; settings: Gynecologic cancer cell panel viability, ATPlite luminescence, 48 h; series mostly up to 57.5 µM
Outline: as §1

OV90 = assay: as above; settings: Gynecologic cancer cell panel viability, ATPlite luminescence, 48 h; series mostly up to 57.5 µM
Outline: as §1

PA-1 = assay: as above; settings: Gynecologic cancer cell panel viability, ATPlite luminescence, 48 h; series mostly up to 57.5 µM
Outline: as §1

SKOV3 = assay: as above; settings: Gynecologic cancer cell panel viability, ATPlite luminescence, 48 h; series mostly up to 57.5 µM
Outline: as §1

Tov-21-G = assay: as above; settings: Gynecologic cancer cell panel viability, ATPlite luminescence, 48 h; series mostly up to 57.5 µM
Outline: as §1

Tov112D = assay: as above; settings: Gynecologic cancer cell panel viability, ATPlite luminescence, 48 h; series mostly up to 57.5 µM
Outline: as §1

COc1ccc(O[C@@H]2O[C@H](CO)[C@@H](O)[C@H](O)[C@H]2O)cc1OC
inactive: outcome (NIH3T3) | Potency (C33A) | Potency (CAOV3) | outcome (CASKI) | Potency (Es-2) | Potency (HeLa) | Potency (Hek293T) | Potency (JEG-3) | Potency (OV90) | Potency (PA-1) | Potency (SKOV3) | Potency (Tov-21-G) | Potency (Tov112D)

CC1(C)C=Cc2c(ccc3c2[N+]([O-])=C2C3(O)CC34NC(=O)C5(CCCN5C3=O)CC4C2(C)C)O1 (centres undefined)
inactive: outcome (NIH3T3) inactive [at 17.4 µM] | Potency (C33A) | Potency (CAOV3) | outcome (CASKI) | Potency (Es-2) | Potency (HeLa) | Potency (Hek293T) | Potency (JEG-3) | Potency (OV90) | Potency (PA-1) | Potency (SKOV3) | Potency (Tov-21-G) | Potency (Tov112D)

C[C@H]1/C=C/C=C/C=C/C=C/C=C/[C@@H](O)[C@H](C(=O)O)[C@H](O)C[C@H](O)CCC[C@H](O)C[C@H](O)C[C@H](O)[C@@H](C)C(=O)O[C@@H]1C
inactive: outcome (NIH3T3) inactive [at 17.4 µM] | Potency (C33A) | Potency (CAOV3) | outcome (CASKI) | Potency (Es-2) | Potency (HeLa) | Potency (Hek293T) | Potency (JEG-3) | Potency (OV90) | Potency (PA-1) | Potency (SKOV3) | Potency (Tov-21-G) | Potency (Tov112D)

CCCCS(=O)(=O)NC(Cc1ccc(OCCCCC2CCNCC2)cc1)C(=O)O (centres undefined)
inactive: outcome (NIH3T3) | Potency (C33A) | Potency (CAOV3) | outcome (CASKI) | Potency (Es-2) | Potency (HeLa) | Potency (Hek293T) | Potency (JEG-3) | Potency (OV90) | Potency (PA-1) | Potency (SKOV3) | Potency (Tov-21-G) | Potency (Tov112D)

CCNC(=O)OC1CCN(c2nncc3cc(OC)c(OC)cc23)CC1
inactive: outcome (NIH3T3) | Potency (C33A) | Potency (CAOV3) | outcome (CASKI) | Potency (Es-2) | Potency (HeLa) | Potency (Hek293T) | Potency (JEG-3) | Potency (OV90) | Potency (PA-1) | Potency (SKOV3) | Potency (Tov-21-G) | Potency (Tov112D)

Cc1c(O)cc2c(c1O)COC1(O)CCCOC21 (centres undefined)
inactive: outcome (NIH3T3) | Potency (C33A) | Potency (CAOV3) | outcome (CASKI) | Potency (Es-2) | Potency (HeLa) | Potency (Hek293T) | Potency (JEG-3) | Potency (OV90) | Potency (PA-1) | Potency (SKOV3) | Potency (Tov-21-G) | Potency (Tov112D)

CC1(O)CCC2C(C3C1CCC3(C)O)C2(C)C (centres undefined)
inactive: outcome (NIH3T3) | Potency (C33A) | Potency (CAOV3) | outcome (CASKI) | Potency (Es-2) | Potency (HeLa) | Potency (Hek293T) | Potency (JEG-3) | Potency (OV90) | Potency (PA-1) | Potency (SKOV3) | Potency (Tov-21-G) | Potency (Tov112D)

CN1CCN(c2nc(-c3ccc(C(=O)NC4(C(=O)NCC#N)CCCCC4)cc3)cs2)CC1
inactive: outcome (NIH3T3) | Potency (C33A) | Potency (CAOV3) | outcome (CASKI) | Potency (Es-2) | Potency (HeLa) | Potency (Hek293T) | Potency (JEG-3) | Potency (OV90) | Potency (PA-1) | Potency (SKOV3) | Potency (Tov-21-G) | Potency (Tov112D)

C=C1C(O)CC2C(C(=O)O)=COC(O[C@@H]3O[C@H](COC(=O)c4ccc(O)cc4)[C@@H](O)[C@H](O)[C@H]3O)C12 (some centres undefined)
inactive: outcome (NIH3T3) inactive [at 17.4 µM] | Potency (C33A) | Potency (CAOV3) | outcome (CASKI) | Potency (Es-2) | Potency (HeLa) | Potency (Hek293T) | Potency (JEG-3) | Potency (OV90) | Potency (PA-1) | Potency (SKOV3) | Potency (Tov-21-G) | Potency (Tov112D)

CC1(C)CC[C@]2(C(=O)O)CC[C@]3(C)C(=CCC4[C@@]5(C)CC[C@H](O[C@@H]6O[C@H](C(=O)O)[C@@H](O)[C@H](O)[C@H]6O)C(C)(C)C5CC[C@]43C)C2C1 (some centres undefined)
inactive: outcome (NIH3T3) inactive [at 17.4 µM] | Potency (C33A) | Potency (CAOV3) | outcome (CASKI) | Potency (Es-2) | Potency (HeLa) | Potency (Hek293T) | Potency (JEG-3) | Potency (OV90) | Potency (PA-1) | Potency (SKOV3) | Potency (Tov-21-G) | Potency (Tov112D)

C=C(C(=O)O)[C@H]1C[C@]2(C)C(=O)CC[C@]23O[C@H]1C[C@@H]3C
inactive: outcome (NIH3T3) | Potency (C33A) | Potency (CAOV3) | outcome (CASKI) | Potency (Es-2) | Potency (HeLa) | Potency (Hek293T) | Potency (JEG-3) | Potency (OV90) | Potency (PA-1) | Potency (SKOV3) | Potency (Tov-21-G) | Potency (Tov112D)

CC1OC(OC2C(OC3C(O[C@H]4CC[C@@]5(C)C(CC[C@]6(C)C5CC=C5C7CC(C)(C)CC(O)[C@]7(C)CC[C@]56C)C4(C)C)OC(C(=O)O)C(O)C3O)OCC(O)C2O)C(O)C(O)C1O (some centres undefined)
inactive: outcome (NIH3T3) inactive [at 9.27 µM] | activity change, negative = cytotoxicity (C33A) 14% [at 11.6 µM] | activity change, negative = cytotoxicity (CAOV3) 4.78% [at 11.6 µM] | activity change, negative = cytotoxicity (CASKI) -6.68% [at 11.6 µM] | activity change, negative = cytotoxicity (Es-2) 1.85% [at 11.6 µM] | activity change, negative = cytotoxicity (HeLa) 7.99% [at 11.6 µM] | activity change, negative = cytotoxicity (Hek293T) -2.65% [at 11.6 µM] | activity change, negative = cytotoxicity (JEG-3) 6.46% [at 11.6 µM] | activity change, negative = cytotoxicity (OV90) 9.07% [at 11.6 µM] | activity change, negative = cytotoxicity (PA-1) 30% [at 11.6 µM] | activity change, negative = cytotoxicity (SKOV3) 7.87% [at 11.6 µM] | activity change, negative = cytotoxicity (Tov-21-G) 6.64% [at 11.6 µM] | activity change, negative = cytotoxicity (Tov112D) 1.05% [at 11.6 µM]

C[C@@H]1O[C@@H](O[C@H]2[C@@H]3C=CO[C@@H](O[C@@H]4O[C@H](CO)[C@@H](O)[C@H](O)[C@H]4O)[C@@H]3[C@@]3(CO)O[C@@H]23)[C@H](OC(=O)/C=C/c2ccc(O)cc2)[C@H](O)[C@H]1O
inactive: outcome (NIH3T3) inactive [at 17.4 µM] | Potency (C33A) | Potency (CAOV3) | outcome (CASKI) | Potency (Es-2) | Potency (HeLa) | Potency (Hek293T) | Potency (JEG-3) | Potency (OV90) | Potency (PA-1) | Potency (SKOV3) | Potency (Tov-21-G) | Potency (Tov112D)

Source: PubChem BioAssay (NCATS)
